Assay results taken from PubChem BioAssay (NCI).
The panel holds about 83,000 compounds, 20% with a hit somewhere; the sample as a whole holds those more often.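 Treatment: one concentration, 48 hours, 96-well format. Scoring: percent growth, with anything below 10 considered active.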 Activity calls are given as the source filed them.

How the values were obtained:
Test in all cases: NCI-60 one-dose screen, 48 h (100 = growth as untreated, 0 = no growth, -100 = all killed)
HT29 colon = settings: 10 µM unless noted
SNB-75 CNS = settings: 10 µM unless noted
SNB-19 CNS = settings: 10 µM unless noted
U251 CNS = settings: 10 µM unless noted
PC-3 prostate = settings: 10 µM unless noted
SK-MEL-5 melanoma = settings: 10 µM unless noted
UACC-62 melanoma = settings: 10 µM unless noted
LOX IMVI melanoma = settings: 10 µM unless noted
SK-MEL-28 melanoma = settings: 10 µM
SK-MEL-2 melanoma = settings: 10 µM unless noted
EKVX NSCLC = settings: 10 µM unless noted
SN12C renal = settings: 10 µM unless noted
UO-31 renal = settings: 10 µM unless noted
TK-10 renal = settings: 10 µM unless noted
ACHN renal = settings: 10 µM unless noted
CAKI-1 renal = settings: 10 µM unless noted
A498 renal = settings: 10 µM unless noted
CCRF-CEM leukemia = settings: 10 µM unless noted
MOLT-4 leukemia = settings: 10 µM unless noted
SR leukemia = settings: 10 µM unless noted

Measured: growth

Cc1nc2ccccc2c(/C=C/c2ccccc2)c1C(=O)/C=C/c1ccc(Cl)cc1
active: HT29 colon -8.66% | U251 CNS -33.2% | LOX IMVI melanoma -90.3% | CCRF-CEM leukemia 3.51% | MOLT-4 leukemia 5.62%
inactive: SNB-75 CNS 57.8% | SNB-19 CNS 13.6% | PC-3 prostate 33.9% | SK-MEL-5 melanoma 32.4% | UACC-62 melanoma 34.9% | SK-MEL-28 melanoma 19.2% | SK-MEL-2 melanoma 14.7% | EKVX NSCLC 39.9% | SN12C renal 19.7% | UO-31 renal 11.1% | TK-10 renal 21.9% | ACHN renal 14.3% | CAKI-1 renal 12.6% | A498 renal 36.7%

CC(=O)c1ccc(NC(=O)Nc2ccc(S(=O)(=O)Nc3ccc(Cl)nn3)cc2)cc1
inactive: HT29 colon 111% | SNB-75 CNS 86.4% | SNB-19 CNS 95.8% | U251 CNS 103% | PC-3 prostate 104% | SK-MEL-5 melanoma 100% | UACC-62 melanoma 92% | LOX IMVI melanoma 99% | SK-MEL-28 melanoma 107% | SK-MEL-2 melanoma 108% | EKVX NSCLC 99% | SN12C renal 97.9% | UO-31 renal 78.5% | TK-10 renal 119% | ACHN renal 103% | CAKI-1 renal 93% | A498 renal 84% | CCRF-CEM leukemia 116% | MOLT-4 leukemia 104% | SR leukemia 117%

CN1CCN(Cc2ccc(C(=O)Nc3cncc(C#Cc4cnc5cccnn45)c3)cc2C(F)(F)F)CC1
inactive: HT29 colon 23% | SNB-75 CNS 96.9% | SNB-19 CNS 95% | U251 CNS 65.2% | PC-3 prostate 60.4% | SK-MEL-5 melanoma 74.3% | UACC-62 melanoma 74.2% | LOX IMVI melanoma 56% | SK-MEL-28 melanoma 67% | SK-MEL-2 melanoma 31.8% | EKVX NSCLC 75% | SN12C renal 48.1% | UO-31 renal 21.5% | TK-10 renal 82.8% | ACHN renal 25.6% | CAKI-1 renal 13.9% | A498 renal 11.3% | CCRF-CEM leukemia 32.6% | MOLT-4 leukemia 13.6%

O=C(NCc1ccccc1)C1CN(c2ccc(Cl)cc2)N(c2ccc(Cl)cc2)C1=O (configuration not stated)
inactive: HT29 colon 48.8% | SNB-75 CNS 82.9% | SNB-19 CNS 84.9% | U251 CNS 84.2% | PC-3 prostate 67.9% | SK-MEL-5 melanoma 83.3% | UACC-62 melanoma 58.7% | LOX IMVI melanoma 88.4% | SK-MEL-28 melanoma 88.9% | SK-MEL-2 melanoma 85.8% | EKVX NSCLC 87.8% | SN12C renal 91% | UO-31 renal 55.9% | TK-10 renal 95.7% | ACHN renal 94.7% | CAKI-1 renal 75.4% | A498 renal 73.4% | CCRF-CEM leukemia 73.4% | MOLT-4 leukemia 64.3% | SR leukemia 34.3%

Nc1nc(N)c2c(n1)NC1(C=C(O)c3ccccc31)C1=C(N2)c2ccccc2C1=O (configuration not stated)
inactive: HT29 colon 125% | SNB-75 CNS 169% | SNB-19 CNS 103% | U251 CNS 103% | PC-3 prostate 107% | SK-MEL-5 melanoma 108% | UACC-62 melanoma 110% | LOX IMVI melanoma 94.3% | SK-MEL-28 melanoma 108% | SK-MEL-2 melanoma 112% | EKVX NSCLC 113% | SN12C renal 102% | UO-31 renal 77.1% | TK-10 renal 142% | ACHN renal 96.1% | CAKI-1 renal 83.8% | A498 renal 109% | CCRF-CEM leukemia 97.3% | MOLT-4 leukemia 104% | SR leukemia 134%

COc1ccc(Cn2cc(Cn3cc(C=C4C(=O)NC(=O)NC4=O)c4ccccc43)nn2)cc1
inactive: HT29 colon 117% | SNB-75 CNS 78.1% | SNB-19 CNS 90.4% | U251 CNS 92.3% | PC-3 prostate 84.8% | SK-MEL-5 melanoma 60.7% | UACC-62 melanoma 64.6% | LOX IMVI melanoma 79.4% | SK-MEL-28 melanoma 102% | SK-MEL-2 melanoma 85.8% | EKVX NSCLC 99.4% | SN12C renal 85.8% | UO-31 renal 56.3% | TK-10 renal 83.7% | ACHN renal 91.4% | CAKI-1 renal 70.1% | A498 renal 22.2% | CCRF-CEM leukemia 85% | MOLT-4 leukemia 75.3%

O=c1c2cccc(F)c2sc2c(N3CCNCC3)nc3ccccc3c12
inactive: SNB-75 CNS 35.3% | SNB-19 CNS 46.5% | U251 CNS 10.3% | PC-3 prostate 39.8% | SK-MEL-5 melanoma 56.2% | UACC-62 melanoma 54% | LOX IMVI melanoma 19.9% | SK-MEL-28 melanoma 69.1% | SK-MEL-2 melanoma 95% | EKVX NSCLC 48.2% | SN12C renal 46.5% | UO-31 renal 23% | TK-10 renal 53% | ACHN renal 16% | CAKI-1 renal 39.4% | A498 renal 48.5% | CCRF-CEM leukemia 13.2%
active: HT29 colon -45.4% | MOLT-4 leukemia -18.8% | SR leukemia 3.21%

O=C(Cn1cc(COc2ncnc3c2cnn3-c2ccccc2)nn1)Nc1cccc2ccccc12
inactive: HT29 colon 102% | SNB-75 CNS 74.9% | SNB-19 CNS 88.4% | U251 CNS 96.7% | PC-3 prostate 95.8% | SK-MEL-5 melanoma 92.5% | UACC-62 melanoma 83.9% | LOX IMVI melanoma 97.5% | SK-MEL-28 melanoma 100% | SK-MEL-2 melanoma 113% | EKVX NSCLC 85.5% | SN12C renal 96.8% | UO-31 renal 99.8% | TK-10 renal 108% | ACHN renal 91% | CAKI-1 renal 90.6% | A498 renal 88.8% | CCRF-CEM leukemia 96.6% | MOLT-4 leukemia 94.8% | SR leukemia 101%

O=C(/C=C/c1ccc(F)cc1)c1ccc(Nc2nc(NCCO)nc(Nc3ccc(Cl)cc3)n2)cc1
inactive: HT29 colon 22.4% | SNB-75 CNS 81.4% | SNB-19 CNS 93.4% | U251 CNS 27% | PC-3 prostate 68% | SK-MEL-5 melanoma 75.4% | UACC-62 melanoma 74.5% | LOX IMVI melanoma 37.3% | SK-MEL-28 melanoma 86.9% | SK-MEL-2 melanoma 103% | EKVX NSCLC 67.7% | SN12C renal 94% | UO-31 renal 70.7% | TK-10 renal 93.4% | ACHN renal 70.8% | CAKI-1 renal 73.6% | A498 renal 70.4% | CCRF-CEM leukemia 60.5% | MOLT-4 leukemia 57.9% | SR leukemia 25.8%

O=C1/C(=C/c2ccc(O)cc2)COc2ccc(O)cc21
inactive: HT29 colon 98.3% | SNB-75 CNS 96.4% | SNB-19 CNS 99.9% | U251 CNS 80% | PC-3 prostate 94.3% | SK-MEL-5 melanoma 102% | UACC-62 melanoma 92.8% | LOX IMVI melanoma 70.1% | SK-MEL-28 melanoma 105% | SK-MEL-2 melanoma 114% | EKVX NSCLC 106% | SN12C renal 96.7% | UO-31 renal 87.5% | TK-10 renal 115% | ACHN renal 96.5% | CAKI-1 renal 103% | A498 renal 103% | CCRF-CEM leukemia 76.7% | MOLT-4 leukemia 93.7% | SR leukemia 33%

CCOC(=O)c1sc(-c2ccc(OS(=O)(=O)c3ccccc3[N+](=O)[O-])c(C=O)c2)nc1C
inactive: HT29 colon 110% | SNB-75 CNS 73.4% | SNB-19 CNS 76.1% | U251 CNS 43% | PC-3 prostate 70% | UACC-62 melanoma 64% | SK-MEL-28 melanoma 79.4% | SK-MEL-2 melanoma 86.6% | EKVX NSCLC 92.3% | UO-31 renal 57.1% | TK-10 renal 85.5% | ACHN renal 101% | CAKI-1 renal 38.8% | CCRF-CEM leukemia 12.1%
active: SK-MEL-5 melanoma -57.3% | LOX IMVI melanoma -6.91% | SN12C renal 3.63% | A498 renal -84.6% | MOLT-4 leukemia 9.88% | SR leukemia 9.06%

NS(=O)(=O)c1ccc(CCN=C=S)cc1
active: LOX IMVI melanoma -27.9% | UO-31 renal -41.9% | TK-10 renal -4.75% | ACHN renal -70.7% | SR leukemia 9.82%
inactive: HT29 colon 14.7% | SNB-75 CNS 29.1% | SNB-19 CNS 73.5% | U251 CNS 27.6% | PC-3 prostate 47% | SK-MEL-5 melanoma 74.7% | UACC-62 melanoma 68.5% | SK-MEL-28 melanoma 55% | SK-MEL-2 melanoma 63% | EKVX NSCLC 99.9% | SN12C renal 28.6% | CAKI-1 renal 21.8% | A498 renal 79.8% | CCRF-CEM leukemia 10.4% | MOLT-4 leukemia 16.3%

COC(=O)/C(CCC=C(C)C)=C1\[C@@H](OC(C)=O)C[C@@]2(C)[C@H]1C[C@@H](O)[C@H]1[C@@]3(C)CC[C@H](NC(=O)c4cnccn4)[C@@H](C)[C@@H]3CC[C@@]12C
inactive: HT29 colon 99% | SNB-75 CNS 86.3% | SNB-19 CNS 96.5% | U251 CNS 98.3% | PC-3 prostate 86.2% | SK-MEL-5 melanoma 96.5% | UACC-62 melanoma 86.6% | LOX IMVI melanoma 93.5% | SK-MEL-28 melanoma 111% | SK-MEL-2 melanoma 118% | EKVX NSCLC 94.1% | SN12C renal 95.7% | UO-31 renal 85.6% | TK-10 renal 117% | ACHN renal 101% | CAKI-1 renal 92% | A498 renal 108% | CCRF-CEM leukemia 103% | MOLT-4 leukemia 83.9% | SR leukemia 93.5%

Nc1ccc(-c2ccc(-c3ccccc3N)c3[nH]c4ccccc4c23)cc1
inactive: HT29 colon 13.9% | SNB-75 CNS 28.4% | SNB-19 CNS 39% | U251 CNS 35.4% | PC-3 prostate 24.9% | UACC-62 melanoma 25.4% | LOX IMVI melanoma 27.7% | SK-MEL-28 melanoma 51% | SK-MEL-2 melanoma 19.5% | EKVX NSCLC 34.9% | SN12C renal 32.7% | UO-31 renal 22.5% | TK-10 renal 23.8% | ACHN renal 32.1% | CAKI-1 renal 25.4% | A498 renal 20.6% | CCRF-CEM leukemia 13% | MOLT-4 leukemia 22% | SR leukemia 19.6%
active: SK-MEL-5 melanoma 6.03%
